Experimental findings from PubChem BioAssay AID1851 (National Center for Advancing Translational Sciences (NCATS), 2009) are described below.

About 5,700 (36%) of roughly 16,000 compounds were called active. About 24% were inconclusive and are not listed. The list shows a part of the results. Unmarked numbers belong to inactive results. Calls follow the shape of the dose curve; as a rule, active = well fitted curve in the direction sought with a large enough effect; inconclusive = small, poorly fitted or top-dose-only effect, or effect the other way; inactive = no such curve, though single readings can be large or run the other way.
% is scaled to controls: 0 for no effect and ±100 for the full control effect.

Chain of Cytochrome P450 1A2 (Homo sapiens) (P05177 whole entry, looked up): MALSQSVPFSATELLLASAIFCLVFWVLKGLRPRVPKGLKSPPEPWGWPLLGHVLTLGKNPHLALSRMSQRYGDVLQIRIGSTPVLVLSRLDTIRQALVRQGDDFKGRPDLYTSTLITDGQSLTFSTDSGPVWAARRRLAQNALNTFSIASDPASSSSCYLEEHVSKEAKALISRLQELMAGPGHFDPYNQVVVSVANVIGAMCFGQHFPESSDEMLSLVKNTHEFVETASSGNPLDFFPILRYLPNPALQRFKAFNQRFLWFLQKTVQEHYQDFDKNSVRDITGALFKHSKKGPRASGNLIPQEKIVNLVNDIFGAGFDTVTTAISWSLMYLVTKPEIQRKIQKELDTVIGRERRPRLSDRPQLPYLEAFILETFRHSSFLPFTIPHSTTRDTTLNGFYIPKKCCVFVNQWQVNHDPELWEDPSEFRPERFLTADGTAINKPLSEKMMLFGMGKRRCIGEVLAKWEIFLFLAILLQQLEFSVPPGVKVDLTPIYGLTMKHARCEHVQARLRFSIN

The assay has as its target Cytochrome P450 1A2 (Homo sapiens) (UniProt P05177). As to the kind of experiment: Cytochrome panel assay with activity outcomes. As to conditions: recombinant CYP, pro-luciferin dealkylation, luminescence, p450-cyp1a2; series mostly up to 57.1 µM; activity, negative = inhibition: at the top concentration.
For `O=[N+]([O-])c1cccc(-c2nc(-c3cccs3)c(-c3cccs3)[nH]2)c1`, the AC50 (usually the concentration giving half of the maximal activity seen) was 1000 nM (active).
The same measure, in the same setting: under `COc1ccc(-c2nc(-c3ccccc3)c(-c3cc([N+](=O)[O-])ccc3C)[nH]2)cc1O` stands 14100 nM (active); under `O=[N+]([O-])c1cccc(-c2nc(-c3ccccc3)c(-c3cccs3)[nH]2)c1`, 2510 nM (active).
Turning to `CN1CC(c2ccccc2)C2(COc3ccccc3C2=O)C12C(=O)Nc1ccccc12` (stereo not given), the “activity, negative = inhibition” value is -2.04%.
For the compound `COc1ccc(C(=O)N/C(=C/c2cccs2)C(=O)NCCCn2ccnc2)cc1OC`, the “activity, negative = inhibition” value was -12.2%.
For `NC(=O)N[C@H]1NC(=O)NC1=O`, the activity, negative = inhibition is -5.86% [at 25.6 µM].
With `Cc1c(C(=O)Nc2nccs2)sc2nc(-c3cccs3)cc(C(F)(F)F)c12`, the AC50 is 1580 nM (active).
As for `COc1ccc(N2CCN(C(=S)Nc3cc(C)ccc3C)CC2)cc1`, the “activity, negative = inhibition” value was -5.94%.
Regarding `C=C/C(C)=C/[C@]1(C)SC(=O)C(C)=C1O`, the “activity, negative = inhibition” value was 2.06%.
On the same count and under the same terms, under `C[C@H](O)[C@H](O)[C@@H]1CNc2nc(N)[nH]c(=O)c2N1` stands -16%.
Regarding `CN1CCN(S(=O)(=O)c2ccc3[nH]cc(C(=O)O)c(=O)c3c2)CC1`, the “activity, negative = inhibition” value is 6.2%.
Still for that read-out and setting: under `C/C(CCN1CCc2nc(-c3ccccc3)c(-c3ccccc3)cc2C1)=N\O[C@@H](C)CN1CCCc2nc(C)c(C)cc21` stands -2.64% [at 11.4 µM].
On the same count and under the same terms, under `COC(=O)CSc1nnc(-c2ccccc2OC)n1-c1ccc(C)cc1` stands -9.92%.
Regarding `O=C(c1ccco1)N1CCC2(CC1)CN(c1ccccc1)C2`, the “activity, negative = inhibition” value was -12.3%.
With `CCOc1ccc(C(=O)Nc2cnn(Cc3ccc(Cl)c(Cl)c3)c2)cc1`, the AC50 was 10000 nM (active).
Still for that read-out and setting: under `Cc1cc(C(=O)CSC(=S)SC(C)(C)C)ccc1Cl` stands 1580 nM (active); under `NC(=O)c1ccc([N+](=O)[O-])cc1SCc1ccccc1`, 8910 nM (active).
As to `O=C(CCCC(=O)OCC(=O)c1ccc(Cl)cc1Cl)Nc1cc(C(F)(F)F)ccc1Cl`, the AC50 is 2820 nM (active).
For the compound `CN1CCN(c2nc(-c3ccoc3)nc3ccccc23)CC1`, the AC50 was 1260 nM (active).
For the compound `O[C@H](C[C@@H]1CCCCN1)c1ccc2c(c1)oc1ccccc12`, the activity, negative = inhibition was -10.4% [at 2.29 µM].
As to `N#Cc1nc(-c2ccc(F)cc2)oc1N1CCCC1`, the AC50 is 178 nM (active).
On the same count and under the same terms, under `COc1cccc(-c2ccc3ncnc(NC4CCNCC4)c3c2)c1` stands 20000 nM (active); under `Cc1ccc(NC(=O)NCCCc2ccccc2)cc1`, 3550 nM (active).
Regarding `COc1ccc2oc(-c3ccc(C)c(NC(=O)CSc4ccc(Cl)cc4)c3)nc2c1`, the AC50 is 3160 nM (active).
On the same count and under the same terms, under `O=C(Nc1ccccc1)c1cc(-c2ccccc2Cl)no1` stands 794 nM (active).
Consider `O=C(O)CCNc1ccccc1C(=O)O`, for which the activity, negative = inhibition was -11.9% [at 11.4 µM].
Same read-out and setting: under `CN(C)CCNc1ccccn1` stands -5.87% [at 11.4 µM].
Still for that read-out and setting: under `Cc1ccc(NC(=S)N2CCN(C(=O)C3CCCO3)CC2)c(C)c1` (stereo not given) stands -2.91%.
Regarding `CCCCNC(=S)NNC(=O)CCn1nc(C)c(Br)c1C`, the AC50 was 14100 nM (active).
As for `COc1ccc2[nH]cc(CCNc3cc(-c4ccccc4OC)ncn3)c2c1`, the AC50 was 1580 nM (active).
As to `CCOc1ccc(-c2cc(CCCC(=O)NCCc3ccc(OC)c(OC)c3OC)no2)cc1`, the AC50 is 63.1 nM (active).
Consider `NC(N)=NC(=O)c1nc(Cl)c(N2CCCCCC2)nc1N`, for which the AC50 was 1000 nM (active).
For `CC(/C=C/c1ccccc1)=N/NC(=O)CNC(=O)c1ccc2c(c1)OCO2`, the AC50 is 2240 nM (active).
Turning to `COc1ccc(-c2nn(-c3ccccc3)cc2/C=N/NC(=O)c2ccc(Br)o2)cc1`, the “activity, negative = inhibition” value is -27.3%.
`O=C(O)c1nc(-c2ccccc2)[nH]c1C(=O)O`: the AC50 is 1000 nM (active).
Take `COc1cc2c(CCNC(C)=O)c[nH]c2cc1Cl`: the AC50 was 126 nM (active).
Still for that read-out and setting: under `COc1ccc(-c2cc(C(F)(F)F)nc(N3CCOCC3)n2)cc1OC` stands 501 nM (active).
For the compound `COCCCNC(=O)/C=C/c1ccc(Cl)cc1`, the AC50 is 7080 nM (active).
On the same count and under the same terms, under `COc1ccccc1-c1nc(NCc2cccs2)c2ccccc2n1` stands 631 nM (active).
Same read-out and setting: under `COn1c(SCc2cccc(Cl)c2)nc2ccccc2c1=O` stands 1260 nM (active).
As for `CC(NC(=O)CN1CCCC1)C12CC3CC(CC(C3)C1)C2` (stereo not given), the “activity, negative = inhibition” value was -12.1%.
On to `CC1=NN(c2ccccc2)C(=O)C1C(=O)c1ccc(Cl)cc1` (stereo not given), for which the “activity, negative = inhibition” value is 1.73%.
On to `CCN(CC)CC#CCC(C)(c1ccccc1)c1ccccc1`, for which the “activity, negative = inhibition” value is -22.5%.
Still for that read-out and setting: under `O=S(=O)(c1ccccc1)N1CCC[C@@]2(CCN(C(c3ccccc3)c3ccccc3)C2)C1` stands -16.8%.
In the case of `Cc1cccc(N(NC(=O)C(C)(C)O)C(=O)c2ccccc2)c1`, the “activity, negative = inhibition” value was -6.27%.
